# Assay results published in PubChem BioAssay AID504332 (National Center for Advancing Translational Sciences (NCATS), 2011).
# Where “and” joins values, the source holds several entries; their conditions need not be identical. Identical values can stand only once. In all, about 350,000 compounds went through this assay and about 31,000 (8.9%) were called active. Inconclusive results (about 15%) are left out. Calls come from the whole dose curve; as a rule, active = well fitted inhibition curve with a large enough effect; inconclusive = small, poorly fitted or top-dose-only effect; inactive = no such curve, though single readings can be large or run the other way. For the sample, actives were picked, then their nearest neighbours and some compounds at random. Where a structure was tested more than once in an assay, its records may differ in their call.
# Target: Histone-lysine N-methyltransferase EHMT2 (Homo sapiens) (UniProt Q96KQ7)
# Experiment: qHTS Assay for Inhibitors of Histone Lysine Methyltransferase G9a; note: nearly all actives have a fitted effect of over 75% in size
# Conditions: G9a H3K9 monomethylation, AlphaScreen, 2 h; series mostly up to 59 µM; activity, negative = inhibition: at the top concentration
# In short: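 G9a (20 nM) preincubated 15 min RT with compounds, then 500 nM biotinylated H3K9 peptide and 20 uM SAM added; 2 h RT reaction. Monomethyl-H3K9 product detected by AlphaScreen with anti-H3K9me1 antibody, streptavidin donor and anti-rabbit IgG acceptor beads.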
# % is set by controls: 0 for no effect and ±100 for the full control effect; potency is the fitted concentration of half-maximal effect.
# Histone-lysine N-methyltransferase EHMT2 (Homo sapiens), sequence (Q96KQ7 913-1193 limits assumed): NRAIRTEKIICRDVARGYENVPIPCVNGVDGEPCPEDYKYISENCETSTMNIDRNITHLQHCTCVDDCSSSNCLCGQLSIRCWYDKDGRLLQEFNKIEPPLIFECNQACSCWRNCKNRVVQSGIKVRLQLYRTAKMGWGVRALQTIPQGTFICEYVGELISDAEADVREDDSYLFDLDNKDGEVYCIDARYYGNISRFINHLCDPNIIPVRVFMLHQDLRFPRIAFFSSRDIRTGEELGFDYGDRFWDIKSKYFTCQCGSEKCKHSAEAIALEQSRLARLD
Structure (SMILES),"activity, negative = inhibition",Potency
CC(=O)Nc1ccc(S(=O)(=O)Nc2nccc(/C=C/c3ccccc3F)n2)cc1,-3.27% [at 102 µM] (inactive),–
COc1ccc(N2C(=O)CC(SC(C)C)C2=O)cc1 (centres undefined),-27.2% [at 102 µM] (inactive),–
CSc1nc(-c2ccccc2Cl)nc2c1Cc1c(CO)cnc(C)c1O2,-46.3% (inactive),–
CC1=C(C(=O)OCc2ccc(C)cc2)C(c2ccccc2Cl)CC(=O)N1 (centres undefined),-30.3% (inactive),–
Cc1cc(C(=O)NNC(=O)c2cccc(S(=O)(=O)N3CCOCC3)c2)c2ccccc2n1,8.08% [at 102 µM] (inactive),–
COc1ccccc1Oc1nc(-c2cccnc2)nc2ccccc12,7.82% [at 102 µM] (inactive),–
O=C1c2cccc3cccc(c23)C(=O)N1CCCCCc1n[nH]c(=S)o1,–,2.51 µM (active)
CCc1ccc(C(=O)N2CCN(S(=O)(=O)c3sc(C(=O)O)c(C)c3C(=O)O)CC2)cc1,10.3% [at 2.33 µM] (inactive),–
CCN(CC)c1ccc(/C=N/NC(=O)CNC(=O)c2cccnc2)cc1,-26.8% [at 102 µM] (inactive),–
O=C(Nc1nc2c(s1)CCCC2)c1ccccc1F,–,12.6 µM (active)
CC1CN(C(=O)COC(=O)c2cccc(NS(=O)(=O)c3ccccc3)c2)CC(C)O1 (centres undefined),3.95% [at 0.501 µM] (inactive),–
COc1ccc(CS(=O)/C(Cl)=C(/Cl)C(=O)Nc2ccc(OC)nc2)cc1 (centres undefined),–,11.2 µM (active)
CCCn1c(N)c(N(CCOC)C(=O)C2CCCC2)c(=O)[nH]c1=O,15% [at 2.33 µM] (inactive),–
CN1CCN(S(=O)(=O)c2ccc(NC(=S)NC(=O)C3CC3)cc2)CC1,-24.7% (inactive),–
COc1ccc(N2C(=O)CC(Sc3n[nH]c(-c4ccc(C)cc4)n3)C2=O)cc1 (centres undefined),–,1.58 µM (active)
CN(CC#CCC(c1ccccc1)c1ccccc1)C(C)(C)C,-1.78% (inactive),–
Cc1ccccc1-c1nc2cc(NC(=O)c3cccc(OCCC(C)C)c3)ccc2o1,0.952% (inactive),–
O=C1NCCn2nc3ccccc3c21,16.4% [at 2.33 µM] (inactive),–
CCOC(=O)C1CCCN(C(=O)c2ccc(C)c(S(=O)(=O)N3CCCCC3)c2)C1 (centres undefined),38.4% [at 12.7 µM] (inactive),–
O=C(NCCCO)C(=O)Nc1c2c(nn1-c1ccccc1)CSC2,–,10 µM (active)
CC(C)c1ccc(Cn2c(COc3ccccc3)nc3ccccc32)cc1,27.2% (inactive),–
CCOC(=O)CSc1nccc(N(C)C)c1C#N,-8.31% [at 102 µM] (inactive),–
O=C(Oc1cccc(C(=S)N2CCOCC2)c1)c1cccc(Cl)c1,-2.25% [at 102 µM] (inactive),–
Cc1cc(SCC(=O)c2ccccc2)nc(SCC(=O)c2ccccc2)n1,52.4% [at 102 µM] (inactive),–
Cn1c(C(=O)N2CCCC(C(=O)NCc3ccccc3)C2)cc2sccc21 (centres undefined),-0.912% (inactive),–

Structure (SMILES),"activity, negative = inhibition",Potency
CCN1C(=O)[C@H]2[C@@H](c3ccc(SC4CCCCC4)c(OC)c3)N[C@@](Cc3ccccc3)(C(=O)OC)[C@H]2C1=O,20.9% [at 2.33 µM] (inactive),–
CCOc1cc(/C=N/NC(=O)c2cc(-c3ccccc3)nc3ccccc23)ccc1O,-41.1% [at 102 µM] (inactive),–
COc1ccc(Cl)cc1NC(=O)CNc1ccccc1F,–,79.4 µM (active)
O=C(CSc1nc2ccc(Nc3nc(N4CCOCC4)nc(N4CCOCC4)n3)cc2s1)NCc1ccco1,3.15% (inactive),–
CCN1C(=O)C(=O)N(CC(=O)Nc2cc(C)ccc2C)C1=O,1.01% [at 2.33 µM] (inactive),–
COc1ccc(-n2nc(C(=O)NCC(=O)N3CCCCCC3)c3ccccc3c2=O)cc1Cl,-1.41% [at 102 µM] (inactive),–
COc1cc(C(=O)NCc2cc3cc(Cl)ccc3n2C)cc(OC)c1OC,-11.8% [at 102 µM] (inactive),–
COc1cc(-c2c(-c3ccc4c(c3)OCO4)noc2C)ccc1F,73.1% [at 102 µM] (inactive),–
COc1cccc(NC(=O)CN(C)C(=O)c2cc(C3CC3)nn2-c2ccccc2)c1,1.72% [at 2.33 µM] (inactive),–
O=S(=O)(O)Oc1c[nH]c2ccccc12,–,2.51 µM (active)
CC(C)(C)CC(C)(C)NCC(O)COCCOc1ccc(Br)cc1 (centres undefined),1.72% (inactive),–
COc1cccc(N(CC(=O)NC2CCCC2)C(=O)Cn2nnc(-c3ccc(C)o3)n2)c1,-17.4% [at 102 µM] (inactive),–
CCN(CCCNC(=O)Cn1ncc2c3ccccc3n(C)c2c1=O)Cc1ccccc1,1.37% (inactive),–
CCCOc1ccc(NC(=O)CC2C(=O)N(C)C(=S)N2Cc2ccc3c(c2)OCO3)cc1 (centres undefined),-3.34% (inactive),–
O=C(c1ccc2c(c1)N(Cc1ccc(F)cc1)C(=O)c1ccccc1S2(=O)=O)N1CCN(c2ccccn2)CC1,–,inactive and 22.4 µM (active)
COc1ccccc1NC(=O)c1oc2ccccc2c1NC(=O)C(C)C,-1.25% (inactive),–
CN(C)C1=NC[C@H](Cc2ccccc2)N1CCc1ccc(F)cc1,16.6% [at 2.33 µM] (inactive),–
N#Cc1nc(Cc2cccc3ccccc23)oc1NCc1ccc2c(c1)OCO2,–,10 µM (active)
O=C(/C=C/c1ccc(Cl)cc1Cl)c1cccnc1,–,8.91 µM (active)
Cc1cc(C)nc(S/C=C/C(=O)c2ccccc2)n1,–,22.4 µM (active)
O=C(CC1SC(N2CCCC2)=NC1=O)Nc1ccc(C(=O)NCCc2ccc(F)cc2)cc1 (centres undefined),9.67% [at 0.501 µM] (inactive),–
Cn1ccc2cc(S(=O)(=O)N3CCCC(C(=O)NCc4ccccc4F)C3)ccc21 (centres undefined),8.59% (inactive),–
CC(C)(C)OC(=O)Nc1ccc([C@@H](NC(=O)OC(C)(C)C)C(=O)OC(C)(C)C)cc1,9.51% [at 0.501 µM] (inactive),–
COc1ccc(/C=N/Nc2ccccc2C(=O)O)cc1,–,79.4 µM (active)
